Test results taken from PubChem BioAssay AID1159580 (chemical genetic matrix, 2015).
Where “and” joins values, the source holds several entries; their conditions need not be identical. Equal entries are not always repeated. In all, about 5,500 compounds went through this assay and about 2,000 (36%) were called active. About 18% were inconclusive and are not listed. Cut-off read from the data, not from the text of the source: active = normalized growth mostly below about 0.91 (no sharp cut-off); inconclusive = no clear call, values can overlap the other calls; inactive = mostly above about 0.92. The list shows a part of the results.

Test: chemical genetic growth profiling, strain panel (AID 1159580);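 note: tested at 20 µM; growth read once vehicle control cultures reached saturation at 30 °C; 1 = growth at the plate median or of vehicle wells; lower values mean less growth of the strain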
Settings: S. cerevisiae deletion strains, growth OD

Measured: normalized growth

CC(=O)Oc1ccc2c(c1)CCC1C2CC[C@]2(C)C(=O)CCC12 (some centres undefined)
inactive: locus YAL013W, strain DEP1, stronger effect = lower value 0.985 | locus YAL021C, strain ccr4, stronger effect = lower value 0.995 | locus YAL026C, strain drs2, stronger effect = lower value 0.992 | locus YAL030W, strain snc1, stronger effect = lower value 0.972 | locus YBL061C, strain skt5, stronger effect = lower value 0.987 | locus YBR009C, strain hhf1, stronger effect = lower value 0.986 | locus YBR021W, strain FUR4, stronger effect = lower value 0.961 | locus YBR023C, strain chs3, stronger effect = lower value 0.985 | locus YBR171W, strain sec66, stronger effect = lower value 0.963 | locus YBR229C, strain ROT2, stronger effect = lower value 1 | locus YBR231C, strain swc5, stronger effect = lower value 0.984 | locus YBR279W, strain paf1, stronger effect = lower value 0.98 | locus YCL011C, strain gbp2, stronger effect = lower value 0.994 | locus YCL016C, strain dcc1, stronger effect = lower value 0.997 | locus YCL029C, strain bik1, stronger effect = lower value 1.03 | locus YCL061C, strain MRC1, stronger effect = lower value 0.985 | locus YCL069W, strain vba3, stronger effect = lower value 0.986 | locus YCR088W, strain abp1, stronger effect = lower value 0.979 | locus YDL005C, strain med2, stronger effect = lower value 0.959 | locus YDL035C, strain GPR1, stronger effect = lower value 0.957 | locus YDL040C, strain nat1, stronger effect = lower value 0.989 | locus YDL074C, strain BRE1, stronger effect = lower value 0.911 | locus YDL101C, strain DUN1, stronger effect = lower value 1 | locus YDL134C, strain PPH21, stronger effect = lower value 0.977 | locus YDL185W, strain tfp1, stronger effect = lower value 1 | locus YDL192W, strain arf1, stronger effect = lower value 1.01 | locus YDR001C, strain nth1, stronger effect = lower value 0.985 | locus YDR069C, strain doa4, stronger effect = lower value 0.969 | locus YDR101C, strain arx1, stronger effect = lower value 1.02 | locus YDR150W, strain NUM1, stronger effect = lower value 0.994 | locus YDR159W, strain sac3, stronger effect = lower value 0.979 | locus YDR162C, strain NBP2, stronger effect = lower value 0.998 | locus YDR195W, strain ref2 0.942 | locus YDR297W, strain sur2, stronger effect = lower value 0.99 | locus YDR318W, strain mcm21, stronger effect = lower value 1.01 | locus YDR334W, strain swr1, stronger effect = lower value 0.984 | locus YDR335W, strain msn5, stronger effect = lower value 0.992 | locus YDR388W, stronger effect = lower value 1.02 | locus YDR392W, strain spt3, stronger effect = lower value 1.03 | locus YDR502C, strain sam2, stronger effect = lower value 1.01 | locus YEL003W, strain gim4, stronger effect = lower value 0.988 | locus YEL037C, strain rad23, stronger effect = lower value 0.989 | locus YEL061C, strain CIN8 (second series), stronger effect = lower value 0.977 | locus YEL061C, strain CIN8, stronger effect = lower value 0.998 | locus YER015W, strain faa2, stronger effect = lower value 0.964 | locus YER016W, strain bim1, stronger effect = lower value 0.991 | locus YER110C, stronger effect = lower value 1.01 | locus YER111C, strain swi4, stronger effect = lower value 0.96 | locus YER155C, strain BEM2 (second series), stronger effect = lower value 0.923 | locus YER155C, strain BEM2, stronger effect = lower value 1.02 | locus YER167W, strain BCK2, stronger effect = lower value 1.02 | locus YFR010W, strain ubp6, stronger effect = lower value 0.985 | locus YGL078C, strain dbp3, stronger effect = lower value 1.02 | locus YGL086W, strain mad1, stronger effect = lower value 1 | locus YGL167C, strain pmr1, stronger effect = lower value 0.98 | locus YGL173C, strain kem1, stronger effect = lower value 0.981 | locus YGL227W, strain vid30, stronger effect = lower value 0.987 | locus YGL240W, strain doc1, stronger effect = lower value 0.95 | locus YGL248W, strain PDE1, stronger effect = lower value 0.949 | locus YGL253W, strain hxk2, stronger effect = lower value 0.995 | locus YGR135W, strain pre9, stronger effect = lower value 1.01 | locus YGR229C, strain SMI1, stronger effect = lower value 1.03 | locus YGR252W, strain gcn5, stronger effect = lower value 0.887 | locus YHR013C, strain ard1, stronger effect = lower value 1 | locus YHR027C, strain rpn1, stronger effect = lower value 0.969 | locus YHR030C, strain SLT2, stronger effect = lower value 1.01 and 0.944 | locus YHR079C, strain IRE1 (second series), stronger effect = lower value 1.02 | locus YHR079C, strain IRE1, stronger effect = lower value 0.933 | locus YHR094C, strain hxt1, stronger effect = lower value 1.02 | locus YHR129C, strain ARP1, stronger effect = lower value 1.01 | locus YHR142W, strain chs7, stronger effect = lower value 0.978 | locus YHR200W, strain rpn10, stronger effect = lower value 1.02 | locus YIL066C, strain RNR3, stronger effect = lower value 0.944 | locus YIL073C, strain SPO22, stronger effect = lower value 0.921 | locus YIL125W, strain kgd1, stronger effect = lower value 1.01 | locus YIR030C, strain dcg1, stronger effect = lower value 1.02 | locus YJL092W, strain hpr5, stronger effect = lower value 0.981 | locus YJL095W, strain BCK1 (second series), stronger effect = lower value 0.985 | locus YJL095W, strain BCK1, stronger effect = lower value 0.92 and 0.928 | locus YJL115W, strain asf1, stronger effect = lower value 0.978 | locus YJL129C, strain trk1, stronger effect = lower value 0.984 | locus YJL134W, strain LCB3, stronger effect = lower value 1.01 | locus YJL154C, strain vps35, stronger effect = lower value 0.979 | locus YJL164C, strain tpk1, stronger effect = lower value 0.996 | locus YJL166W, strain qcr8, stronger effect = lower value 0.96 | locus YJL168C, strain set2, stronger effect = lower value 1.01 | locus YJL187C, strain SWE1 (second series), stronger effect = lower value 0.969 | locus YJL187C, strain SWE1, stronger effect = lower value 0.981
active: locus YDR137W, strain rgp1, stronger effect = lower value 0.808
